Activity calls are given as the source filed them. Calls follow the shape of the dose curve; as a rule, active = well fitted activation curve with a large enough effect; inconclusive = small, poorly fitted or top-dose-only effect; inactive = no such curve, though single readings can be large or run the other way.
Target: Cytochrome P450 3A4 (Homo sapiens) (UniProt P08684)
Assay: qHTS Assay for Activators of Cytochrome P450 3A4 (AID 885); also: nearly all actives have a fitted effect of over 65% in size
Conditions: recombinant CYP3A4, Luciferin-PPXE luminescence, 60 min; series mostly up to 57.1 µM; activity change, positive = activation: at the top concentration
Description: NIH Molecular Libraries Screening Centers Network [MLSCN]
NIH Chemical Genomics Center [NCGC]
The P450 gene superfamily is involved in the metabolism and clearance of xenobiotics. This assay used human CYP3A4 to measure the dealkylation of luciferin-6' phenylpiperazinylyl (Luciferin-PPXE; […]) to luciferin. The luciferin is then measured by luminescence after the addition of a luciferase detection reagent. Luciferin-PPXE concentration in the assay was equal to its KM for CYP3A4. Inhibitors and some substrates limit the production of luciferin, and decrease measured luminescence; activators increase the production of luciferin and luminescence.
NCGC Assay Protocol Summary:
Two uL of enzyme and substrate mix (final concentrations: 20nM CYP3A4, 25uM Luciferin-PPXE, 200mM KPO4) were dispensed into a white, solid bottom 1536-well microtiter plate. 23nL of compound was transferred by a pin tool. The plate was incubated at RT for 10 min. Two uL of an NADPH regeneration solution (Promega supplied reagent) was dispensed and the reaction was allowed to continue for 60 min at RT. Then the reaction was stopped by reconstituted luciferin detection buffer. After another 20 min of incubation the plate was read on the ViewLux (Perkin Elmer) at 60 sec exposure and 2x2 binning. This protocol was carried out with Promega-Glo reagents and further information can be found at http://www.promega.com/tbs/tb325/tb325.pdf. Data were normalized to the to AC100 inhibition (57 uM ketoconazole).
Keywords: P450, CYP2D6, Luciferase, MLSMR, MLSCN, NIH Roadmap, qHTS, NCGC
Potency is read from the fitted curve at half-maximal effect.

Sequence of Cytochrome P450 3A4 (Homo sapiens) (P08684 whole entry, looked up): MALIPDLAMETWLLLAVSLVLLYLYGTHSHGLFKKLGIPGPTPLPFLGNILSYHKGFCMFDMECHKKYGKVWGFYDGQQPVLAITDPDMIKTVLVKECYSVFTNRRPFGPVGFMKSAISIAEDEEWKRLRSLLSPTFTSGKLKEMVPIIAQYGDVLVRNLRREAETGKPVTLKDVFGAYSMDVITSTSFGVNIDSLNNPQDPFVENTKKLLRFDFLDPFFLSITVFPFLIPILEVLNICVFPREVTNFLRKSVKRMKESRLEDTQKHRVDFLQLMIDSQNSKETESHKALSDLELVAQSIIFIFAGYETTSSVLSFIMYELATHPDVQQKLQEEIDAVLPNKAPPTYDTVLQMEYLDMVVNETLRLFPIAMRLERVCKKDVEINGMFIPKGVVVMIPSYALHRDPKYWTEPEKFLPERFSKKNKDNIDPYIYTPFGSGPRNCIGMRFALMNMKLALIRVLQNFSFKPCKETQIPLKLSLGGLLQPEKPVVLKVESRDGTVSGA

Activity change, positive = activation, inactive:
COC1=CC(=O)C(C(=O)c2ccccc2)=CC1=O -42.3%, CC1(C)OC2CC3C4CC(F)C5=CC(=O)C=C[C@@]5(C)[C@@]4(F)C(O)C[C@@]3(C)[C@]2(C(=O)CO)O1 (stereo not given in full) -44.5%, CC(=O)OCC(=O)[C@@]1(O)CCC2C3CC(C)C4=CC(=O)C=CC4(C)C3C(O)CC21C (stereo not given in full) -54.8%, CC1=CCc2c(cc3oc(C)cc(=O)c3c2O)OC1 -69.1%, CC[C@@H]1OC(=O)[C@H](C)[C@H](O[C@@H]2C[C@](C)(OC)[C@H](O)[C@H](C)O2)[C@H](C)[C@H](O[C@@H]2O[C@@H](C)C[C@@H](N(C)C)[C@@H]2O)[C@](C)(O)C[C@H](C)C(=NOCOCCOC)[C@H](C)[C@H](O)[C@]1(C)O -44.6% [at 25.6 µM], COc1ccc(-c2oc3cc(O[C@@H]4OC(CO)C(O)C(O)C4O)c(OC)c(O)c3c(=O)c2OC)cc1O (stereo not given in full) -41.7%, COc1cc(N[C@@H](C)CCCN)c2ncccc2c1 -37.2% [at 25.6 µM], CCN1CCC[C@@H](OC(=O)C(c2ccccc2)c2ccccc2)C1 -63.1% [at 25.6 µM], C=CCCCCCCCCCCC/C=C/C(O)COC(C)=O (stereo not given) -32.3%, COc1ccc(C2Oc3cc(OC)cc(OC)c3CC2O)cc1 (stereo not given) -41.1%, COc1ccc(CNc2ncncc2-c2ccccc2CN(C)C)c(OC)c1 -92.4%, CC(=O)OC1CC2C(C)(C)C(=O)C=C[C@]2(C)C2CC[C@@]3(C)C(c4ccoc4)OC(=O)C4O[C@@]43[C@]12C (stereo not given in full) -74.1%, COC(=O)C(O)C1C(C)(C)C(OC(C)=O)C2CC3=C4CC(=O)OC(c5ccoc5)[C@]4(C)CCC3[C@@]1(C)C2=O (stereo not given in full) -81.9%, CC(=O)OC1CC(OC(C)=O)[C@]2(C)C(CC(=O)[C@]3(C)C2CC[C@@]2(C)C(c4ccoc4)OC(=O)C4O[C@@]423)C1(C)C (stereo not given in full) -92.5%, C[C@]12C=CC(=O)C=C1CCC1C2C(O)C[C@]2(C)C1CC[C@]2(O)C(=O)CO (stereo not given in full) -33.9%, COc1cc(O)c(C(C)=O)c(OC)c1 -64.9%, C[C@@H](C(=O)O)c1ccc(C(=O)c2ccccc2)s1 -38.8% [at 25.6 µM], Nc1nc2c(nc(Sc3ccc(Cl)cc3)n2C2OC(CO)C(O)C2O)c(=O)[nH]1 (stereo not given) -66.9%, COC(=O)CC1C(C)(C)C(OC(C)=O)C2[C@H](OC(C)=O)[C@]34O[C@]2(O)[C@]1(C)C3CC[C@]1(C)C4=CC(=O)OC1c1ccoc1 (stereo not given in full) -95.2%, C=C1CC[C@@H]2O[C@@]2(C)CC[C@H]2[C@H]1CC2(C)C -41.8%, CC1(C)OC2CC3C4CCC5=CC(=O)CCC5(C)C4(F)C(O)CC3(C)[C@]2(C(=O)CCl)O1 (stereo not given in full) -54.3%, CC(=O)OCC1OC(Oc2cc(OC(C)=O)c3c(=O)cc(-c4ccc(OC(C)=O)cc4)oc3c2)[C@@H](OC(C)=O)C(OC(C)=O)C1OC(C)=O (stereo not given in full) -40.9%, CC(Oc1ccccc1)C(=O)NC1C(=O)N2C(C(=O)O)C(C)(C)S[C@@H]12 (stereo not given in full) -43.3%, CC12CCC3C(=CCc4cc(O)ccc43)C1CCC2=O (stereo not given) -76.2%, CC(=O)OC1C[C@@]2(C)C(c3ccoc3)OC(=O)C3O[C@@]32[C@]2(C)C(OC(C)=O)CC3C(C)(C)C(OC(C)=O)CC(OC(C)=O)[C@@]3(C)C12 (stereo not given in full) -90.4%, CC(=O)OC1CC2C(C)(C)C(O)CC[C@@]2(C)C2CC[C@@]3(C)C(c4ccoc4)OC(=O)C4O[C@@]43[C@]12C (stereo not given in full) -80.1%, C=CCCCCCCCCCCCC(O)CC(O)COC(C)=O (stereo not given) -47%, COc1ccc(-c2coc3cc(OC(C)=O)cc(OC(C)=O)c3c2=O)cc1 -39.1%, COc1cc(O)c(C(=O)c2ccccc2)cc1O -31.2%, CC(=O)OC1CC2C(C)(C)C(=O)[C@@H]3OC3[C@@]2(C)C2CC[C@]3(C)C(=CC(=O)OC3c3ccoc3)[C@]12C (stereo not given in full) -58.5%, Oc1ccc2c(c1)OC(c1ccc(O)c(O)c1)C(O)C2 (stereo not given) -46.7%, CC(C)/C(O)=C1/C(=O)OC(c2ccoc2)[C@@]2(C)C(O)C(O)[C@@]34OC5(C)OC67CC(C)(C(O)[C@@]6(O)C(O)[C@@]3(O5)C12)C(CC(=O)O)[C@@]74C (stereo not given in full) -88.4%, COC(=O)CC1C(C)(C)C(=O)C2CC3=C(CC[C@]4(C)C3=CC(=O)OC4c3ccoc3)[C@@]1(C)C2=O (stereo not given in full) -89.5%, COc1cccc2c1CCC1CC(=O)CC[C@@]21C (stereo not given in full) -61%, CCOC(=O)CCC(=O)O[C@H]1C(O[C@@H]2C(C)[C@H](O[C@H]3C[C@@](C)(OC)C(O)C(C)O3)C(C)C(=O)OC(CC)[C@@](C)(O)C(O)[C@H](C)C(=O)C(C)C[C@]2(C)O)OC(C)CC1N(C)C (stereo not given in full) -63.5%, CC(=O)OC1CC2C(C)(C)C(O)CCC2(C)C2CC[C@]3(C)C(=CC(=O)OC3c3ccoc3)C12C (stereo not given in full) -44.7%

Potency, inactive:
COc1ccc(-c2cc(=O)c3c(O)cc(O)cc3o2)cc1

Potency, active:
C#C[C@@]1(OC(C)=O)CC[C@@H]2[C@@H]3CCC4=C[C@@H](OC(C)=O)CC[C@H]4[C@H]3CC[C@]21C 5.01 µM, C[C@@]12CCC(=O)C=C1C=CC1C2CC[C@]2(C)C1CC[C@@]21CCC(=O)O1 (stereo not given in full) 15.8 µM, CC(=O)OCC(=O)[C@@]1(OC(C)=O)[C@H](C)C[C@H]2[C@@H]3C[C@H](F)C4=CC(=O)C=C[C@@]4(C)[C@]3(F)[C@H](O)C[C@@]21C 6.31 µM
